The values that follow come from PubChem BioAssay (NCI).

Holding throughout (test): NCI-60 one-dose screen, 48 h (100 = growth as untreated, 0 = no growth, -100 = all killed)
Common to all, as to conditions: 10 µM unless noted

For assay [1], the system named is NCI-H23 lung.
Assay [2] concerns NCI-H226 lung.
Assay [3] relates to NCI-H322M lung.
The test system of assay [4] is HOP-62 NSCLC.
The test system of assay [5] is NCI-H460 lung.
The test system of assay [6] is HOP-92 NSCLC.
Assay [7] deals with NCI-H522 lung.
Assay [8] relates to A549/ATCC NSCLC.
For assay [9], the system named is 786-0 renal.
The subject of assay [10] is DU-145 prostate.
Assay [11] deals with MALME-3M melanoma.
Assay [12] concerns MDA-MB-231 breast.
Assay [13] deals with RXF 393 renal.
Assay [14] deals with SF-268 CNS.
In assay [15] the test system is SF-295 CNS.
For assay [16], the system named is SF-539 CNS.
Assay [17] has as its system UACC-257 melanoma.
Assay [18] has as its system M14 melanoma.
In assay [19] the test system is COLO 205 colon.
The test system of assay [20] is K-562 leukemia.

This is part of a sample that, as a whole, favours compounds with a hit. Of some 83,000 tested, about 20% had one in any assay.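 Negative percent growth values reflect cell death: -40 means 40% of the cells present at the start died, and -100 means all died.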 A number with no mark means an inactive call. The source made the active and inactive calls. The calls were made as follows: active = growth percent below 10; inactive = the rest.

In the case of `O=[N+]([O-])c1ccc(-c2cc3c(Nc4ccc(OCc5cccc(Cl)c5)c(Cl)c4)ncnc3s2)cc1`, the growth in assay [1] was 78.7%; in [2], 92.2%; in assay [3], 82.4%; in [4] it was 67.7%; in assay [5], 32%; in [6] it was 80.3%. Besides, the growth is 49.9% in [7]; 29.4% in assay [8]; 88.3% in [9]; 70.4% in assay [10]; 61.2% in assay [11]; 81.6% in assay [12]. The growth is 85.3% in [13]; 76.1% in [14]; 59.6% in assay [15]; 84% in [16]; 58.6% in assay [17]; 35.9% in assay [18].

As to `CCOC(=O)C1=C(C)NC(SCc2nnc(-c3ccc(Cl)cc3)o2)=NC1c1ccc(Cl)cc1Cl` (stereo unspecified), the growth is 66% in assay [1]; 79% in assay [2]; 78.9% in assay [3]; 82.5% in [4]; 59.2% in assay [5]; 26.4% in [6]. For the same molecule, the growth in assay [7] was 50.2%; in assay [8] it was 53.5%; in [9], 65.2%; in [10], 73.1%; in assay [11] it was 72.8%; in [12], 41.7%. Besides, the growth in [13] is 43.4%; in [14], 73.8%; in [15], 47.2%; in [16], 86.4%; in assay [17] it was 68.1%; in assay [18], 65.2%.

Regarding `CN1CCC(=C2c3ccccc3C=Cc3ccccc32)CC1`, the growth in assay [1] was 83.7%; in assay [2], 96%; in assay [3], 104%; in [4] it was 83.4%; in assay [5], 93.3%; in assay [6] it was 67%. Moreover, the growth is 39% in [7]; 91.1% in assay [8]; 67.5% in [9]; 105% in assay [11]; 8.64% (active) in assay [12]; 51.6% in assay [13]. Moreover, the growth in assay [14] is 79.8%; in assay [15], 88.1%; in [16], 87.4%; in [17] it was 81.7%; in [18], 91.7%.

For `Fc1ccc(Nc2nc(Nc3ccc(-c4nc5ccccc5[nH]4)cc3)c3cn[nH]c3n2)cc1`, the growth in [1] was 71%; in assay [2] it was 86.9%; in [3], 84.8%; in assay [4] it was 85.6%; in assay [5] it was 47.5%; in [6], 79%. The growth in assay [7] is 65.9%; in assay [8] it was 73.1%; in [19], 27.8%; in assay [10], 54.3%; in assay [20], -28.7% (active); in assay [11], 107%. In addition, the growth in [12] was 22.2%; in assay [13] it was 76.2%; in assay [14], 75.1%; in [15], 92.6%; in assay [16] it was 85.5%; in assay [17], 101%.

With `Cc1csc(NC(=O)c2sc3nc(-c4cccs4)ccc3c2N)n1`, the growth was 94.2% in assay [1]; 96.9% in assay [2]; 102% in assay [3]; 90.4% in [4]; 99.3% in assay [5]; 84.7% in [6]. In addition, the growth in assay [7] is 82.3%; in assay [8], 94.7%; in assay [19], 103%; in assay [10], 96.4%; in assay [20] it was 90.2%; in [11], 99.6%. Moreover, the growth in assay [12] was 93.4%; in assay [13], 107%; in assay [14], 102%; in assay [15], 99.7%; in [16] it was 96.9%; in assay [17], 109%.

As for `O=[N+]([O-])c1ccc(-c2cc3c(Nc4ccc(Sc5nc6ccccc6s5)c(Cl)c4)ncnc3s2)cc1`, the growth is 19.9% in assay [1]; 76.2% in [2]; 55.5% in assay [3]; 36.1% in assay [4]; 11.8% in assay [5]; 56.6% in assay [6]. Moreover, the growth in assay [7] was 30%; in [8], 18.5%; in assay [9], 61.6%; in assay [10] it was 44.9%; in assay [11] it was 62.9%; in [12], 29.2%. In addition, the growth in assay [13] was 68.8%; in assay [14], 39.4%; in assay [15], 23.2%; in [16], 54.3%; in assay [17] it was 66.6%; in [18] it was 35.2%.

In the case of `Fc1ccc(Nc2nc3nonc3nc2Nc2ccc(F)cc2)cc1`, the growth is 2.78% (active) in [1]; 14.9% in assay [2]; 1.32% (active) in assay [3]; -5.63% (active) in assay [4]; 1.64% (active) in assay [5]; -30.5% (active) in [6]. The growth in [7] was -23.9% (active); in assay [8] it was 6.26% (active); in [19], -80.2% (active); in assay [10], 23.8%; in assay [20] it was 9% (active); in assay [11] it was 1.97% (active). In addition, the growth was -20.5% (active) in assay [12]; 9.9% (active) in [13]; 18.5% in assay [14]; -20.7% (active) in assay [15]; -7.76% (active) in assay [16]; -13.5% (active) in [17].

Turning to `CCOC(=O)C(O)C(O)(c1ccccc1)c1ccccc1` (stereo unspecified), the growth was 102% in assay [1]; 90.2% in [2]; 96.7% in assay [3]; 97% in assay [4]; 110% in assay [5]; 113% in assay [6]. Further, the growth in [7] was 92.8%; in assay [8] it was 95.6%; in assay [9] it was 102%; in [20] it was 98%; in assay [11], 103%; in assay [12], 94.4%. Also, the growth in assay [13] was 113%; in [14], 95.4%; in assay [15] it was 95.6%; in [16], 94.5%; in [17], 106%; in [18] it was 101%.

Regarding `O=C(NCOC(O)C(Cl)(Cl)Cl)NCOC(O)C(Cl)(Cl)Cl` (stereo unspecified), the growth is 102% in assay [1]; 95.7% in assay [2]; 91.7% in assay [3]; 91.6% in [4]; 112% in assay [5]; 119% in [6]. For the same molecule, the growth was 82.8% in assay [7]; 97.5% in [8]; 99.2% in assay [9]; 22.2% in assay [20]; 99.5% in [11]; 106% in assay [12]. The growth is 125% in assay [13]; 105% in [14]; 93.8% in assay [15]; 90.4% in assay [16]; 94.9% in [17]; 100% in assay [18].
